Assay outcomes as filed in PubChem BioAssay.
Hits are enriched below; roughly 4% of the tested compounds scored in any of these assays.
TROY signal inh = inhibitors of TROY-driven NF-kB signaling, primary screen, Q293 LMP1-TROYcd cells, NF-kB luciferase, uHTS | hit rate 0.98% among 360,000 | Q293 LMP1-TROYcd NF-kB luciferase reporter, 4 h | AID 1347056, 2019 | inhibition, % at 10 µM;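 active = compounds whose plate-normalised and pattern-corrected inhibition of the luciferase reporter signal at the single screening dose is 50% or more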
TWEAK-Fn14 inh = inhibitors of TWEAK-Fn14 signaling, primary screen, luciferase reporter cells, uHTS. hit rate 2% among 360,000. TWEAK-stimulated Fn14 reporter cells, luciferase luminescence, 8 h. inhibition, % at 10 µM; in the data active = inhibition above about 50%
TRPM1 prom inh = inhibitors of MITF-dependent TRPM1 promoter reporter, primary screen, cell-based, SK-MEL-5, single point, luciferase. inhibition, % at 12.5 µM. SK-MEL-5 TRPM1 promoter luciferase, 24 h. hit rate 0.83% among 330,000. AID 488899, 2010;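 active = mean inhibition across replicates of 60% or more, whatever share of single replicates reaches that level; inconclusive = some that reach 60%, reason not given; inactive = mean inhibition across replicates below 60%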
HIF-2a inh = HIF-2a reporter inhibitors, primary screen, luminescence, 786-0 RCC cells | AID 624352, 2012 | 786-0 RCC cells HIF-2a reporter, luciferase luminescence, overnight | inhibition, % at 18.8 µM | hit rate 0.72% among 360,000;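 active = inhibition of the luminescence signal of 40% or more relative to plate controls, in a single-dose primary screen at 18.75 µM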
Peg3 promoter = Peg3 promoter-driven luciferase inhibitors, primary screen, cell-based, HeLa, luciferase luminescence | HeLa PEG-Prom luciferase reporter, overnight | inhibition, % at 20 µM | hit rate 1.7% among 360,000 | AID 588405, 2011;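 active = inhibition of at least 50% at 20 µM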
LMP1 NFkB inh = EBV LMP1-driven NF-kappaB luciferase reporter inhibitors, primary screen, cell-based, luminescence, single point | inhibition, % at 12.5 µM | LMP1-induced NF-kappaB luciferase reporter cells | hit rate 0.69% among 350,000 | AID 504558, 2011; in the data active = inhibition above about 41%; inconclusive = no clear call, values can overlap the other calls
A number is an active result; . = inactive; ? = inconclusive; / = no result shown.

SMILES	TROY signal inh	TWEAK-Fn14 inh	TRPM1 prom inh	HIF-2a inh	Peg3 promoter	LMP1 NFkB inh
COc1ccccc1N1CCN(CCCCN2C(=O)C3CCCN3C2=O)CC1 (stereo not given)	.	.	.	.	.	.
Cc1cccc(NC(=O)CSc2nnc(C)c(C)n2)c1	.	.	.	.	.	.
COc1ccc(CCNC(=O)CSc2nc3[nH]ncc3c(=O)n2-c2ccc(Br)cc2)cc1OC	.	.	.	.	.	.
O=C(N=Nc1c(O)[nH]c2ccccc12)c1cccc(S(=O)(=O)N2CCCCC2)c1	.	.	.	.	.	.
CCN(CC)CCN(C)C(=O)c1[nH]c(C(F)(F)F)nc1-c1ccccc1	.	.	/	.	.	/
O=c1cc(CSc2ccc(Cl)cc2)nc(-c2ccccn2)[nH]1	.	105.6	67.4	.	90.7	.
c1ccc(COc2ccc(OCCCN3CCCC3)cc2)cc1	.	51	.	.	.	.
CCN(C(=O)Cn1c(Cl)nc2c1c(=O)n(C)c(=O)n2C)C1CCCCC1	.	.	.	.	.	.
CC(C)(C)S(=O)N1Cc2cc(C(=O)NCc3ccc4c(c3)OCO4)nc(-c3cccc(-c4ccccc4)c3)c2[C@@H]1CCO (stereo not given in full)	.	.	/	.	.	/
O=C(COc1ccccc1)OCC(=O)N1CCCc2ccccc21	60	.	.	.	.	.
COC(=O)C[C@H]1CC[C@@H](NC(=O)Nc2ccc(C(F)(F)F)cc2)[C@@H](CO)O1	/	/	/	.	/	/
COc1ccc(NC(=O)N(CCN2CCCC2)Cc2cc3cc(OC)c(OC)cc3[nH]c2=O)cc1	.	.	.	.	.	44
CC1CCCC(NC(=O)CCNC(=O)c2ccc([N+](=O)[O-])cc2)C1C (stereo not given)	.	76	.	.	.	.
Cc1[nH]c2c(ccc3ccccc32)c1C1C(CCN)C1(C)C (stereo not given)	.	.	71	.	100	.
C/C(=N/NC(=O)C(O)(c1ccccc1)c1ccccc1)c1ccc([N+](=O)[O-])o1	.	.	65	.	.	.
CCCC(=O)N1CCCC1(C)C(=O)Nc1ccc(-n2cncn2)cc1 (stereo not given)	.	.	/	.	.	/
COc1ccc(-c2nnc(SCC(=O)/C(C#N)=C(\C)N)o2)cc1	.	65.4	.	.	.	.
N=c1n(Cc2ccccc2)c2ccccc2n1CC(O)COc1ccccc1 (stereo not given)	.	.	.	.	71	.
COCCC(C(=O)Oc1c(C(C)(C)C)cc(C)cc1C(C)(C)C)c1ccccc1 (stereo not given)	.	.	.	.	.	.
Cc1cc(C)nc(Nc2nc3ccccc3o2)n1	.	.	.	.	.	.
CC(C)C(=O)Nc1ccc(-c2nc3cccnc3o2)cc1	.	60.4	.	.	.	.
Cc1ccnc(NS(=O)(=O)c2ccc3ccccc3c2)n1	.	.	.	.	.	.
CN(c1ccccc1)S(=O)(=O)c1ccc(NC(=O)c2ccccc2)cc1	.	.	.	.	.	.
NC(=O)CC(NC(=O)Cc1ccc(Br)cc1)c1ccc(NC2CCCC2)c([N+](=O)[O-])c1 (stereo not given)	.	.	.	.	61	.
Cc1cccc(C(=O)OC2CCOC2=O)c1O (stereo not given)	.	89.0	.	.	.	.
SMILES	TROY signal inh	TWEAK-Fn14 inh	TRPM1 prom inh	HIF-2a inh	Peg3 promoter	LMP1 NFkB inh
O=c1cnn(Cc2ccc(F)cc2)c2ccccc12	.	.	.	.	.	.
O=C(COc1ccccc1)N1CCc2ccccc21	.	.	.	.	.	.
CN1CCN(C2Cc3cc(Cl)ccc3Sc3cc(F)ccc32)CC1 (stereo not given)	.	.	.	.	91	.
O=C(CCS(=O)(=O)c1ccc(Cl)cc1)N1CCCc2ccccc21	65	53	.	.	.	.
CCN1CCN(c2cc(C(C)(C)C)nc3c(-c4ccccc4)c(C)nn23)CC1	.	.	.	.	51	.
O=C(Nc1ccc(Cl)cc1)Nc1nnc(CSc2ccc(Cl)cc2)s1	.	64	.	.	.	.
CC1(C)CNc2cc(N)ccc2S1	51	51	.	.	.	.
CCOC(=O)C(=Cc1ccc(-n2ccnc2)cc1)C(=O)OCC	63.8	95.9	/	92.8	106.8	.
Cc1ccc(C(=O)Nc2ccc3c(c2)OCO3)cc1	.	52.8	.	.	.	.
Cc1ccccc1NC(=O)CN1C(=O)S/C(=C\c2cccn2-c2cccc(C(=O)O)c2)C1=O	.	.	.	.	.	74
COCCNCC(O)CON=C1c2ccccc2-c2ccccc21 (stereo not given)	.	.	.	.	.	.
COc1ccc(C=C(C(=O)c2ccccc2)C(=O)c2ccccc2)cc1	.	51.7	/	.	.	/
O=C(CSc1ccc2ccccc2n1)NCCCN1CCCC1=O	.	.	.	.	.	.
O=C(c1cc(S(=O)(=O)N2CCOCC2)ccc1Cl)N1CCCCC1CO (stereo not given)	.	.	.	.	.	.
O=C(Nc1ccsc1C(=O)O)c1ccccc1Cl	.	.	.	.	.	.
CC(Oc1ccccc1)C(=O)NNC(=O)c1ccccn1 (stereo not given)	.	.	.	.	.	.
Cn1cc([N+](=O)[O-])c(C(=O)N2CCN(Cc3ccc4c(c3)OCO4)CC2)n1	.	.	.	.	.	.
NS(=O)(=O)c1ccc(CCNC(=O)CNC(=O)c2ccccc2Br)cc1	.	50.9	.	.	.	.
Cc1ccc(S(=O)(=O)N(C)C)cc1NC(=O)COc1ccccc1C(=O)Nc1ccccc1	.	.	.	.	60	.
O=C(c1ccc(Cl)cc1Cl)c1ncc(C(F)(F)F)cc1Cl	.	.	.	.	.	.
CC1=NNC(=O)/C1=C\c1cn(-c2ccccc2)nc1-c1ccc(Cl)cc1	.	.	.	87	79	.
Cc1cc2nc(-c3ccc(NC(=O)C(C)C)cc3)oc2cc1C	.	.	.	.	.	.
CCOC(=O)c1ccc(NC(=O)CSc2nc(=O)n(CCN3CCOCC3)c3c2CCC3)cc1	.	.	.	.	.	.
CCOC(=O)C[C@@H]1OC[C@H](C)N1S(=O)(=O)c1ccc(C)cc1	/	/	/	.	/	/
Fc1nc(F)c(F)c(NCCCNc2c(F)c(F)nc(F)c2F)c1F	50	.	.	.	.	.
O=C(O)c1ccccc1-c1ccccc1C(=O)Nc1ccc(F)cc1	.	.	.	.	.	.
Cn1c(N)c(C(=O)COC(=O)CC2CC3CCC2C3)c(=O)n(C)c1=O (stereo not given)	.	.	.	.	.	.
Cn1c(=Nc2ccc(N3CCOCC3)cc2)ccc2ccccc21	/	72	.	.	.	.
COCCNc1nc(NCc2ccccc2OC)c2sccc2n1	.	.	/	.	.	/
